# Test results reported in the supplement of paper PMC7411054.
# Where a name gives a salt, the structure may show the parent alone.
# What was measured:
# Conditions in all cases: treatment time: 24 h
# [1] = test system: A549-ACTB-RAB5A; assay: phenotypically active (imaging signature differs from DMSO and reproducible) at any of 0.3-9 uM (binary (1 = active, 0 = inactive)); higher = active
# Outline: (§1)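 After 24 h at 0.3, 1, 3 or 9 µM, with four wells per treatment, fifteen gene-edited A549, HepG2 and WPMY1 reporter lines carrying BFP, GFP and RFP/FusionRed were imaged live. Each well's live-cell features were expressed relative to solvent control wells. Deviation required ≥3 of 4 wells past the 95th percentile of control Euclidean distances, and reproducibility a median replicate Pearson correlation over the 95th percentile of non-replicates. Phenotypic activity rested on both.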
# [2] = test system: A549-CANX-COX4; assay: as above
# Outline: as §1
# [3] = test system: A549-GM130-SQSTM1; assay: as above
# Outline: as §1
# [4] = test system: A549-TP53BP1-CLTA; assay: as above
# Outline: as §1
# [5] = test system: A549-TUBA1B-RELA; assay: as above
# Outline: as §1
# [6] = test system: HepG2-ACTB-RAB5A; assay: as above
# Outline: as §1
# [7] = test system: HepG2-CANX-COX4; assay: as above
# Outline: as §1
# [8] = test system: HepG2-GM130-SQSTM1; assay: as above
# Outline: as §1
# [9] = test system: HepG2-TP53BP1-CLTA; assay: as above
# Outline: as §1
# [10] = test system: HepG2-TUBA1B-RELA; assay: as above
# Outline: as §1
# [11] = test system: WPMY1-ACTB-RAB5A; assay: as above
# Outline: as §1
# [12] = test system: WPMY1-CANX-COX4; assay: as above
# Outline: as §1
# [13] = test system: WPMY1-GM130-SQSTM1; assay: as above
# Outline: as §1
# [14] = test system: WPMY1-TP53BP1-CLTA; assay: as above
# Outline: as §1
# [15] = test system: WPMY1-TUBA1B-RELA; assay: as above
# Outline: as §1
# [16] = test system: A549-ACTB-RAB5A; assay: lowest phenotypically active concentration; higher = less potent
# Outline: as §1
# [17] = test system: A549-CANX-COX4; assay: as above
# Outline: as §1
# [18] = test system: A549-GM130-SQSTM1; assay: as above
# Outline: as §1
# [19] = test system: A549-TP53BP1-CLTA; assay: as above
# Outline: as §1
# [20] = test system: A549-TUBA1B-RELA; assay: as above
# Outline: as §1
Compound,phenotypically active [1],phenotypically active [2],phenotypically active [3],phenotypically active [4],phenotypically active [5],phenotypically active [6],phenotypically active [7],phenotypically active [8],phenotypically active [9],phenotypically active [10],phenotypically active [11],phenotypically active [12],phenotypically active [13],phenotypically active [14],phenotypically active [15],lowest phenotypically active concentration [16],lowest phenotypically active concentration [17],lowest phenotypically active concentration [18],lowest phenotypically active concentration [19],lowest phenotypically active concentration [20]
O=C(NCc1ccccn1)Nc1nnc(-c2ccco2)o1,0 (inactive),0 (inactive),0 (inactive),0 (inactive),0 (inactive),0 (inactive),0 (inactive),0 (inactive),0 (inactive),0 (inactive),0 (inactive),0 (inactive),0 (inactive),0 (inactive),0 (inactive),–,–,–,–,–
O=C(Nc1cc(C(F)(F)F)cc(C(F)(F)F)c1)c1cnc(Cl)nc1C(F)(F)F,0 (inactive),0 (inactive),0 (inactive),0 (inactive),0 (inactive),0 (inactive),0 (inactive),0 (inactive),0 (inactive),0 (inactive),0 (inactive),0 (inactive),0 (inactive),0 (inactive),0 (inactive),–,–,–,–,–
COc1ccc(C(=O)Nc2sc3c(c2C(N)=O)CCCC3)cc1OC,0 (inactive),0 (inactive),0 (inactive),0 (inactive),0 (inactive),0 (inactive),0 (inactive),0 (inactive),0 (inactive),0 (inactive),0 (inactive),0 (inactive),0 (inactive),0 (inactive),0 (inactive),–,–,–,–,–
CC(=O)NCCCS(=O)(=O)O [acamprosate],0 (inactive),0 (inactive),0 (inactive),0 (inactive),0 (inactive),0 (inactive),0 (inactive),0 (inactive),0 (inactive),0 (inactive),0 (inactive),0 (inactive),0 (inactive),0 (inactive),0 (inactive),–,–,–,–,–
"CCCC(=O)Nc1ncnc2c1ncn2[C@@H]1O[C@@H]2COP(=O)(O)O[C@H]2[C@H]1OC(=O)CCC [Dibutyryl-cAMP, sodium salt]",0 (inactive),0 (inactive),0 (inactive),0 (inactive),0 (inactive),0 (inactive),0 (inactive),0 (inactive),0 (inactive),0 (inactive),0 (inactive),0 (inactive),0 (inactive),0 (inactive),0 (inactive),–,–,–,–,–
Cn1nnc2c(C(N)=O)ncn2c1=O [temozolomide],0 (inactive),0 (inactive),0 (inactive),0 (inactive),0 (inactive),0 (inactive),0 (inactive),0 (inactive),0 (inactive),0 (inactive),0 (inactive),0 (inactive),0 (inactive),0 (inactive),0 (inactive),–,–,–,–,–
CCOC(=O)[C@H](CCc1ccccc1)N[C@@H](C)C(=O)N1[C@H](C(=O)O)C[C@@H]2CCC[C@@H]21 [ramipril],0 (inactive),0 (inactive),0 (inactive),0 (inactive),0 (inactive),0 (inactive),0 (inactive),0 (inactive),0 (inactive),0 (inactive),0 (inactive),0 (inactive),0 (inactive),0 (inactive),0 (inactive),–,–,–,–,–
Cc1ccc(OCCSc2ncccn2)c(Br)c1 [ZLN 024 hydrochloride],0 (inactive),0 (inactive),0 (inactive),0 (inactive),0 (inactive),0 (inactive),0 (inactive),0 (inactive),0 (inactive),0 (inactive),0 (inactive),0 (inactive),0 (inactive),0 (inactive),0 (inactive),–,–,–,–,–
Nc1ccc(C(=O)O)c(O)c1 [aminosalicylate],0 (inactive),0 (inactive),0 (inactive),0 (inactive),0 (inactive),0 (inactive),0 (inactive),0 (inactive),0 (inactive),0 (inactive),0 (inactive),0 (inactive),0 (inactive),0 (inactive),0 (inactive),–,–,–,–,–
CCOC(=O)Nc1ccc2c(c1)N(C(=O)CCN1CCOCC1)c1ccccc1S2 [moracizine],0 (inactive),0 (inactive),0 (inactive),0 (inactive),0 (inactive),0 (inactive),0 (inactive),0 (inactive),0 (inactive),0 (inactive),0 (inactive),0 (inactive),0 (inactive),0 (inactive),0 (inactive),–,–,–,–,–
Nc1nc(OCC2CCCCC2)c2nc[nH]c2n1,1 (active),0 (inactive),0 (inactive),0 (inactive),0 (inactive),0 (inactive),0 (inactive),0 (inactive),0 (inactive),0 (inactive),0 (inactive),0 (inactive),0 (inactive),0 (inactive),0 (inactive),9 µM,–,–,–,–
C=CCc1ccc(O)c(-c2ccc(O)c(CC=C)c2)c1 [Honokiol],1 (active),0 (inactive),0 (inactive),0 (inactive),0 (inactive),0 (inactive),0 (inactive),0 (inactive),0 (inactive),0 (inactive),0 (inactive),0 (inactive),0 (inactive),0 (inactive),0 (inactive),9 µM,–,–,–,–
COc1ccc2c(NC(=O)Nc3cccc(C(F)(F)F)n3)ccnc2c1,1 (active),1 (active),1 (active),1 (active),1 (active),1 (active),1 (active),1 (active),1 (active),1 (active),1 (active),1 (active),1 (active),1 (active),0 (inactive),≤ 0.3 µM,9 µM,3 µM,9 µM,3 µM
COc1ccc(N2C(=O)CSC2c2cccc(Br)c2)c(OC)c1 (configuration not stated),1 (active),1 (active),1 (active),1 (active),1 (active),1 (active),1 (active),1 (active),1 (active),1 (active),1 (active),1 (active),1 (active),1 (active),1 (active),3 µM,9 µM,9 µM,3 µM,9 µM
CC1(C)O[C@@H]2C[C@H]3[C@@H]4C[C@H](F)C5=CC(=O)CC[C@]5(C)[C@H]4[C@@H](O)C[C@]3(C)[C@]2(C(=O)CO)O1 [flurandrenolide],1 (active),1 (active),1 (active),1 (active),1 (active),0 (inactive),0 (inactive),0 (inactive),0 (inactive),0 (inactive),0 (inactive),0 (inactive),0 (inactive),0 (inactive),0 (inactive),≤ 0.3 µM,≤ 0.3 µM,≤ 0.3 µM,≤ 0.3 µM,≤ 0.3 µM
COc1cc(C[C@H]2C(=O)OC[C@@H]2Cc2ccc(OC)c(OC)c2)ccc1O [Arctigenin],1 (active),1 (active),1 (active),1 (active),1 (active),1 (active),1 (active),1 (active),1 (active),1 (active),0 (inactive),0 (inactive),0 (inactive),0 (inactive),0 (inactive),3 µM,3 µM,3 µM,3 µM,9 µM
FC(F)(F)c1ccc(/C=C/c2nc(COc3ccc(CCCCn4ccnn4)cc3)co2)cc1,1 (active),1 (active),1 (active),1 (active),1 (active),1 (active),1 (active),1 (active),1 (active),1 (active),0 (inactive),0 (inactive),0 (inactive),0 (inactive),0 (inactive),≤ 0.3 µM,≤ 0.3 µM,≤ 0.3 µM,≤ 0.3 µM,≤ 0.3 µM
C[C@@H]1C[C@H]2[C@@H]3C[C@H](F)C4=CC(=O)C=C[C@]4(C)[C@@]3(F)[C@@H](O)C[C@]2(C)[C@@]1(O)C(=O)COC(=O)C(C)(C)C [flumethasone pivalate],1 (active),1 (active),1 (active),1 (active),1 (active),0 (inactive),0 (inactive),0 (inactive),0 (inactive),0 (inactive),0 (inactive),0 (inactive),0 (inactive),0 (inactive),0 (inactive),≤ 0.3 µM,≤ 0.3 µM,≤ 0.3 µM,≤ 0.3 µM,≤ 0.3 µM
CC(=O)[C@@]1(O)CC[C@H]2[C@@H]3C[C@H](C)C4=CC(=O)C=C[C@]4(C)[C@@]3(F)[C@@H](O)C[C@@]21C [fluorometholone],1 (active),1 (active),1 (active),1 (active),1 (active),0 (inactive),0 (inactive),0 (inactive),0 (inactive),0 (inactive),0 (inactive),0 (inactive),0 (inactive),0 (inactive),0 (inactive),≤ 0.3 µM,≤ 0.3 µM,≤ 0.3 µM,≤ 0.3 µM,≤ 0.3 µM
COc1cc2ncnc(Nc3ccc(O)c(Br)c3)c2cc1OC,1 (active),1 (active),1 (active),1 (active),1 (active),1 (active),1 (active),1 (active),1 (active),1 (active),1 (active),1 (active),1 (active),1 (active),0 (inactive),1 µM,3 µM,3 µM,1 µM,3 µM
O=C1NC(=O)C(c2ccccc2[N+](=O)[O-])=C1Nc1ccc(O)c(Cl)c1,1 (active),1 (active),1 (active),1 (active),1 (active),1 (active),1 (active),1 (active),1 (active),1 (active),1 (active),0 (inactive),0 (inactive),0 (inactive),0 (inactive),9 µM,9 µM,9 µM,9 µM,9 µM
O=C1CC(c2ccc(O)cc2)Oc2cc(O)cc(O)c21 (configuration not stated) [Naringenine],0 (inactive),0 (inactive),0 (inactive),0 (inactive),0 (inactive),0 (inactive),0 (inactive),0 (inactive),0 (inactive),0 (inactive),0 (inactive),0 (inactive),0 (inactive),0 (inactive),0 (inactive),–,–,–,–,–
